Experimental data taken from PubChem BioAssay (EPA / NIEHS).
Records with an inconclusive call do not appear. Where a structure was tested more than once in an assay, its records may differ in their call. Activity calls are given as the source filed them. Rule for the calls, unless noted: active = hit-call score of the fitted dose curve at least 0.9, where 1 is the maximum; inconclusive = response in the unintended direction; inactive = score below 0.9.

Assays:
[1] = read-out: Pselectin, SELP (gene 6403); experiment: BSK_4H_Pselectin: BioMAP Diversity Plus: 4H Assay for Pselectin Biomarker Activity (AID 2283026; active = hit-call score of the fitted dose curve at least 0.9, where 1 is the maximum; inactive = score below 0.9); settings: primary human endothelial cells (HUVEC); actives raise or lower the signal
Outline: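 HUVEC, 24 h chemical exposure; P-selectin read by ELISA. Bidirectional curve fit vs DMSO baseline; gain or loss of signal scored.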

[2] = read-out: Macrophage colony-stimulating factor (MCSF), CSF1 (gene 1435); experiment: BSK_CASM3C_MCSF: BioMAP Diversity Plus: CASM3C Assay for Macrophage colony-stimulating factor (MCSF) Biomarker Activity (AID 2283044; active = hit-call score of the fitted dose curve at least 0.9, where 1 is the maximum; inactive = score below 0.9;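 note: M-CSF protein amount quantified by ELISA after 24 h exposure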); settings: primary human coronary artery smooth muscle cells; actives raise or lower the signal
[3] = read-out: Low-density lipoprotein receptor (LDLR), LDLR (gene 3949); experiment: BSK_CASM3C_LDLR: BioMAP Diversity Plus: CASM3C Assay for Low-density lipoprotein receptor (LDLR) Biomarker Activity (AID 2283045; active = hit-call score of the fitted dose curve at least 0.9, where 1 is the maximum; inactive = score below 0.9;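 note: LDLR protein level on the cell surface quantified by ELISA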); settings: primary human coronary artery smooth muscle cells; actives raise or lower the signal
[4] = read-out: serum amyloid A (SAA), SAA1 (gene 6288); experiment: BSK_CASM3C_SAA: BioMAP Diversity Plus: CASM3C Assay for serum amyloid A (SAA) Biomarker Activity (AID 2283049; active = hit-call score of the fitted dose curve at least 0.9, where 1 is the maximum; inactive = score below 0.9;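 note: SAA protein level quantified by ELISA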); settings: primary human coronary artery smooth muscle cells; actives raise or lower the signal
[5] = read-out: Vascular cell adhesion molecule 1 (VCAM1), VCAM1 (gene 7412); experiment: BSK_CASM3C_VCAM1: BioMAP Diversity Plus: CASM3C Assay for Vascular cell adhesion molecule 1 (VCAM1) Biomarker Activity (AID 2283055; active = hit-call score of the fitted dose curve at least 0.9, where 1 is the maximum; inactive = score below 0.9;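 note: VCAM-1 protein level quantified by ELISA on the cells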); settings: primary human coronary artery smooth muscle cells; actives raise or lower the signal
[6] = read-out: Macrophage colony-stimulating factor (MCSF), CSF1 (gene 1435); experiment: BSK_hDFCGF_MCSF: BioMAP Diversity Plus: hDFCGF Assay for Macrophage colony-stimulating factor (MCSF) Biomarker Activity (AID 2283060; active = hit-call score of the fitted dose curve at least 0.9, where 1 is the maximum; inactive = score below 0.9); settings: AC50: primary human foreskin fibroblasts, actives raise or lower the signal unless noted; outcome: primary human foreskin fibroblasts, actives raise or lower the signal unless noted
Outline: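 Primary human foreskin fibroblasts dosed with chemical; 24 h later, M-CSF quantified by ELISA; curves fitted in both directions vs DMSO negative control.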

[7] = read-out: Monokine induced gamma interferon (MIG), CXCL9 (gene 4283); experiment: BSK_hDFCGF_MIG: BioMAP Diversity Plus: hDFCGF Assay for Monokine induced gamma interferon (MIG) Biomarker Activity (AID 2283063; active = hit-call score of the fitted dose curve at least 0.9, where 1 is the maximum; inactive = score below 0.9); settings: primary human foreskin fibroblasts; actives raise or lower the signal
Outline: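 Chemicals were added to primary human foreskin fibroblast cultures, which were sampled 24 h later. MIG levels were then quantified by ELISA and responses fitted in both directions relative to DMSO.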

[8] = ATG_ERE_CIS: Attagene CIS-FACTORIAL HepG2 Assay for Estrogen Response Element (ERE) (AID 2282940; active = hit-call score of the fitted dose curve at least 0.9, where 1 is the maximum; inactive = score below 0.9); settings: HepG2 ERE cis-reporter, Attagene RNA transcript; actives raise or lower the signal
Outline: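 HepG2 cells transiently transfected with cis-promoter-driven multiplexed reporter transcription units report endogenous TF activity. After 24 h compound exposure, reporter mRNA is quantified by RT-PCR with capillary electrophoresis fluorescence; bidirectional fitting versus DMSO baseline.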

[9] = target: Bile acid receptor (Homo sapiens) (UniProt Q96RI1); experiment: ATG_FXR_TRANS: Attagene TRANS-FACTORIAL HepG2 Assay for Farnesoid X Receptor (FXR) (AID 2282979); settings: HepG2 Attagene TRANS FXR-GAL4 reporter transcription;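 note: hits raise reporter mRNA above DMSO so AC50 marks FXR activation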
Chain of Bile acid receptor (Homo sapiens) (Q96RI1 whole entry, looked up, the tested form may be a part): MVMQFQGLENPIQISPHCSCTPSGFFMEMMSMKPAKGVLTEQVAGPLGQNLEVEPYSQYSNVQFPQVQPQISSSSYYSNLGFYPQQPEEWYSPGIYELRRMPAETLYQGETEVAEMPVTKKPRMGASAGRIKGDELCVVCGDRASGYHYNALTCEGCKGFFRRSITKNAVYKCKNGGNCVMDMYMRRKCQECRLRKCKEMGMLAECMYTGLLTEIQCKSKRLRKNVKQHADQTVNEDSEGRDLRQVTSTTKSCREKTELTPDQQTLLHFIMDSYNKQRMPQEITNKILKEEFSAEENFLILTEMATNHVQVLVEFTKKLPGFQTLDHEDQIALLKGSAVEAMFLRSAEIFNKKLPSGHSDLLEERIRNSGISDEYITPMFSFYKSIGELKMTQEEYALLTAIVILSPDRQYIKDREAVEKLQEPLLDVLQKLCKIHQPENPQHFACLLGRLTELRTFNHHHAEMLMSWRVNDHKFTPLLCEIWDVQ
Outline: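 Transient transfection of HepG2 with multiplexed GAL4-UAS reporter units; exogenous FXR-GAL4 chimera. Dose 24 h → TriZol RNA → oligo(dT) RT → PCR, 6-FAM primer extension, HpaI cut → CE. Gain vs DMSO.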

[10] = CCTE_Harrill_HTTr_CellCount_MCF7: CCTE's Cell Proliferation Assessment for the High-Throughput Transcriptomics (HTTr) Platform, Harrill Lab (AID 2284012);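 note: count of Hoechst-stained nuclei per well by high-content imaging in MCF-7 cells; cells exposed to compound for six hours; intended direction is loss of nuclei count meaning fewer cells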
Outline: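 Readout: Hoechst nuclear count by high-content imaging. MCF-7, 8-point dilution series, 6 h exposure. Bidirectional fit vs DMSO baseline.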

[11] = target: Aryl hydrocarbon receptor (Homo sapiens) (UniProt P35869); experiment: ATG_Ahr_CIS: Attagene CIS-FACTORIAL HepG2 Assay for human Aryl Hydrocarbon Receptor (Ahr) (AID 2282930; active = hit-call score of the fitted dose curve at least 0.9, where 1 is the maximum; inactive = score below 0.9); settings: HepG2 AhR cis-factorial reporter transcription; actives raise or lower the signal
Chain of Aryl hydrocarbon receptor (Homo sapiens) (P35869 whole entry, looked up): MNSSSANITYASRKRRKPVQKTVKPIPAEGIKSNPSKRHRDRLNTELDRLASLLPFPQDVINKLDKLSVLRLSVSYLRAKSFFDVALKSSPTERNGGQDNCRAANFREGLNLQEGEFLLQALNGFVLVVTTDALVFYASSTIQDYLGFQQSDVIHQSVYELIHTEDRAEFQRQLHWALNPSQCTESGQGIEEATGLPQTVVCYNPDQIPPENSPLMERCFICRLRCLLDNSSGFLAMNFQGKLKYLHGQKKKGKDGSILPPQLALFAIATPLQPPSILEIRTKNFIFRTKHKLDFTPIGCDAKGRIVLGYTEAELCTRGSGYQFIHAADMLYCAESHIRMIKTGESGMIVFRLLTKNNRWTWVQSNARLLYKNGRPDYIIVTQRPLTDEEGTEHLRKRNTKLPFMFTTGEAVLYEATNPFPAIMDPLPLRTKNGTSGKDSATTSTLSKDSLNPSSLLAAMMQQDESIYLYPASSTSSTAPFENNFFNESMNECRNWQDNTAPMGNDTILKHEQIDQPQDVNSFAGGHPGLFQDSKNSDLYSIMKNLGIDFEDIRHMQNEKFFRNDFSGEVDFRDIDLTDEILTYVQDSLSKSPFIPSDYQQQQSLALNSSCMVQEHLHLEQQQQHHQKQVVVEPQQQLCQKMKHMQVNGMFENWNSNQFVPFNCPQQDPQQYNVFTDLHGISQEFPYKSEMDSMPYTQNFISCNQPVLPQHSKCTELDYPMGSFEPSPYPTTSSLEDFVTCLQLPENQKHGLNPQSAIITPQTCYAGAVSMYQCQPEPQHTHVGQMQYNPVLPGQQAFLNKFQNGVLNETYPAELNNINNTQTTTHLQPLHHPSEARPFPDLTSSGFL
Outline: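 Transient MRTU transfection of HepG2 → 24 h compound exposure → total RNA, oligo(dT) RT → PCR, 6-FAM extension, HpaI cut → CE fluorescence. DMSO = baseline; bidirectional curve fit.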

[12] = target: Estrogen receptor beta (Homo sapiens) (UniProt Q92731); experiment: OT_ER_ERbERb_0480: Odyssey Thera (OT) 8-hour HEK293T Protein-Complementation Assay for Estrogen Receptor-beta/-beta Homodimer (AID 2283357);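 note: active means signal gain over DMSO baseline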
Chain of Estrogen receptor beta (Homo sapiens) (Q92731 whole entry, looked up, the tested form may be a part): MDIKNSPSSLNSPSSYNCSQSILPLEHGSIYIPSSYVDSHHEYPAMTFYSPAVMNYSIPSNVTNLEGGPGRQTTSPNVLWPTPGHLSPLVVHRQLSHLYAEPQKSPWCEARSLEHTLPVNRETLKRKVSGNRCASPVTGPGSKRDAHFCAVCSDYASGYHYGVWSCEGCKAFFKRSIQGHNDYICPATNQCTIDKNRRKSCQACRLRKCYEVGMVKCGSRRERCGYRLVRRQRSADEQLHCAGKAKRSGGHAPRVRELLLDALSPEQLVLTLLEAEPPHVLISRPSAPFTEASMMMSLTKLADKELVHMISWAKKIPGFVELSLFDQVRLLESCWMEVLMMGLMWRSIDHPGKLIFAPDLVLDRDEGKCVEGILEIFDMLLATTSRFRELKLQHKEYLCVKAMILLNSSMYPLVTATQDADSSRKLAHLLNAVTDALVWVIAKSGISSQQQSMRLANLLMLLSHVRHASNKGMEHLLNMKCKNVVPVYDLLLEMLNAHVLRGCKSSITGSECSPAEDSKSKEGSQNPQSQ
Outline: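 ER-beta LBD homodimer PCA stably expressed in HEK293T; 8 h compound exposure, then formaldehyde fixation and Draq5 staining. Gain in nuclear/cytoplasmic fluorescence intensity versus DMSO vehicle, read on laser scanning cytometer.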

[13] = target: Estrogen receptor beta (Homo sapiens) (UniProt Q92731); experiment: OT_ER_ERbERb_1440: Odyssey Thera (OT) 24-hour HEK293T Protein-Complementation Assay for Estrogen Receptor-beta/-beta Homodimer (AID 2283380);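 note: scored as signal increase over DMSO baseline for both agonists and antagonists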
Outline: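 Fluorescence increase, nuclear for agonists or whole-cell for antagonists, relative to DMSO vehicle, quantified by laser scanning cytometer after fixation and Draq5 staining. Readout from 24 h treatment of HEK293T cells carrying complementation-paired ER beta LBD (aa 310-547).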

[14] = target: Retinoic acid receptor RXR-alpha (Homo sapiens) (UniProt P19793); experiment: OT_NURR1_NURR1RXRa_0480: Odyssey Thera (OT) 8-hour HEK293T Protein Complementation Assay for Nurr1/retinoid X receptor (RXR) (AID 2283385)
Chain of Retinoic acid receptor RXR-alpha (Homo sapiens) (P19793 whole entry, looked up, the tested form may be a part): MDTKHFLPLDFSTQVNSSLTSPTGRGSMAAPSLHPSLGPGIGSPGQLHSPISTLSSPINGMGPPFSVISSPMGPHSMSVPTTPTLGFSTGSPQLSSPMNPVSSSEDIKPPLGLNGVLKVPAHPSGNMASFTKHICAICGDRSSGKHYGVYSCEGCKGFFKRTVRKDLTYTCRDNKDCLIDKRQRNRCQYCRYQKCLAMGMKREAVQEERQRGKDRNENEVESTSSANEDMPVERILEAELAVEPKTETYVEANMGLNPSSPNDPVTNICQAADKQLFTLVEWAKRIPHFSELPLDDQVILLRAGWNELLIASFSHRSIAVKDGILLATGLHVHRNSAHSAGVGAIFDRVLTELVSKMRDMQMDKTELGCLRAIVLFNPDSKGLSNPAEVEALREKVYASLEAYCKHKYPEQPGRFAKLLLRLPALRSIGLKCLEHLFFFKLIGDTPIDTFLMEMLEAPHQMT
Outline: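 Read-out: fluorescence from protein-fragment complementation between Nurr1 and RXRα in human HEK293T cells, 8 h after dosing. DMSO served as negative control; increased signal counted as activity.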

[15] = target: Retinoic acid receptor RXR-alpha (Homo sapiens) (UniProt P19793); experiment: OT_NURR1_NURR1RXRa_1440: Odyssey Thera (OT) 24-hour HEK293T Protein Complementation Assay for Nurr1/retinoid X receptor (RXR) (AID 2283386)
Outline: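 Fluorescence PCA read-out; HEK293T; 24 h post-dose; bait/prey fused to reporter fragments; gain-of-signal fit vs DMSO negative control.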

[16] = target: Peroxisome proliferator-activated receptor gamma (Homo sapiens) (UniProt P37231); experiment: OT_PPARg_PPARgSRC1_0480: Odyssey Thera (OT) 8-hour Protein-Complementation Assay for Peroxisome Proliferator-activated Receptor Gamma / SRC-1 Co-activator (AID 2283387);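 note: nuclear to cytoplasmic split Venus YFP fluorescence ratio reporting PPARg SRC-1 interaction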
Chain of Peroxisome proliferator-activated receptor gamma (Homo sapiens) (P37231 whole entry, looked up, the tested form may be a part): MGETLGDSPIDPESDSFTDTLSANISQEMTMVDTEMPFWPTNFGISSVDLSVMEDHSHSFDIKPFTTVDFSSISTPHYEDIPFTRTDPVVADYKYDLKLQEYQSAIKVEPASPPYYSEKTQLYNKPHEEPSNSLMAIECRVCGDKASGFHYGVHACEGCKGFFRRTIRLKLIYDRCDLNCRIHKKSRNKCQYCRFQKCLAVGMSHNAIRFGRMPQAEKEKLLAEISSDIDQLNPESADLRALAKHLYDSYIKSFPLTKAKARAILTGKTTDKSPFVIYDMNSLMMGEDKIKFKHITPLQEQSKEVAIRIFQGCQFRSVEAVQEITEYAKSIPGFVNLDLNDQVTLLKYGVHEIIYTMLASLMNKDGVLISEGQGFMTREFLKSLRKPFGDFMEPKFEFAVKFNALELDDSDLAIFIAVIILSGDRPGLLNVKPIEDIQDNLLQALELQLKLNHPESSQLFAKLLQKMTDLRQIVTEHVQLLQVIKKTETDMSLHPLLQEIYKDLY
Outline: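 Protein-fragment complementation of split Venus YFP reports PPARg/SRC-1 interaction in HEK293T (transfected 48 h before treatment), exposed 8 h. Readout: N/C fluorescence ratio at 488 nm from imaging, Draq5 for segmentation, positive fit relative to DMSO.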

[17] = target: Peroxisome proliferator-activated receptor gamma (Homo sapiens) (UniProt P37231); experiment: OT_PPARg_PPARgSRC1_1440: Odyssey Thera (OT) 24-hour Protein-Complementation Assay for Peroxisome Proliferator-activated Receptor Gamma/ SRC-1 Co-activator (AID 2283388);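 note: nuclear to cytoplasmic ratio of reconstituted Venus YFP fluorescence in fixed imaged cells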
Outline: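 Protein-fragment complementation between PPARg and coactivator SRC-1 was measured by fluorescence imaging in transiently transfected HEK293T cells after 24 h treatment. Signal was quantified as N/C ratio in the 488 nm channel, with DMSO as negative control.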

[18] = ACEA_AR_agonist_AUC_viability: ACEA Biosciences xCELLigence Real-Time Cell Analysis on Androgen Receptor Agonism for Viability (AID 2283775)
Outline: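 Viability endpoint from xCELLigence impedance in 22Rv1 prostate cells at 80 h. Eight-point series, 100 uM maximum final.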

[19] = ACEA_AR_antagonist_AUC_viability: ACEA Biosciences xCELLigence Real-Time Cell Analysis on Androgen Receptor Antagonism for Viability (AID 2283776);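 note: 22Rv1 human prostate cancer cells growing on impedance electrode plates; area under impedance growth curve at 80 h after dosing as viability; hits lower the growth signal relative to DMSO meaning cytotoxicity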
Outline: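 Impedance read-out (RT-CES): area under growth curve at 80 h post-dose, loss of signal scored vs DMSO baseline. 22Rv1 cells; 8-pt 1:4 series, top 100 uM final, ≤0.5% DMSO; biological duplicate.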

[20] = target: Steroid hormone receptor ERR1 (Homo sapiens) (UniProt P11474); experiment: ATG_ERRa_TRANS: Attagene TRANS-FACTORIAL HepG2 Assay for human Estrogen-Related Receptor alpha (ERRa) (AID 2282971); settings: HepG2 Attagene TRANS reporter, ERRa transactivation
Chain of Steroid hormone receptor ERR1 (Homo sapiens) (P11474 whole entry, looked up, the tested form may be a part): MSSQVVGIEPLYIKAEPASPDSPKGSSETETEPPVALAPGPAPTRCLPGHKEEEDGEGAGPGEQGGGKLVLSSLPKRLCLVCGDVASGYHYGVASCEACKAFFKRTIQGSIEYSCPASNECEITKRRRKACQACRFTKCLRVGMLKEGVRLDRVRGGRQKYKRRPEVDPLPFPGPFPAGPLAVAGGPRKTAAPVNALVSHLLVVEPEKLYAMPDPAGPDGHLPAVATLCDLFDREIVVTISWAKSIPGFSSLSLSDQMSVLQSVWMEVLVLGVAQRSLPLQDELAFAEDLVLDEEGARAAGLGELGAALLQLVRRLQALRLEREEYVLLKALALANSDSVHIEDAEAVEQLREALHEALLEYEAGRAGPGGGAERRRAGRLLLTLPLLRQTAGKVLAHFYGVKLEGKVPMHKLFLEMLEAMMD
Outline: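 Reporter transcript induction was quantified by RT-PCR and capillary electrophoresis of FAM-labelled, HpaI-cut products after 24 h treatment of HepG2 cells carrying transiently transfected GAL4-UAS reporter units and an exogenous ERRa-Gal4 fusion; activity scored as increase over DMSO.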

Measured: AC50

CN(C)Cc1cc(C(C)(C)C)c(O)c(C(C)(C)C)c1
inactive: [1] | [2] | [3] | [4] | [5] | [6] inactive [setting not given] | [7]
active: [1] 1.56 µM | [4] 5.92 µM | [5] 0.15 µM | [6] 18.3 µM [setting not given] | [7] 20 µM

CCCOCCC
inactive: [8]

Oc1ccc(Cl)cc1C1CCCC1
active: [8] 8.73 µM | [9] 18.5 µM
inactive: [10]

CC1=C(CC(=O)O)c2cc(F)ccc2/C1=C\c1ccc(S(C)=O)cc1 (stereo not given)
active: [11] 3.48 µM
inactive: [10]

Cc1cc(C)c(S(=O)(=O)O)cc1N=Nc1cc(S(=O)(=O)O)c2ccccc2c1O
inactive: [12] | [13] | [14] | [15] | [16] | [17] | [18] | [19]
active: [11] 42.4 µM

CCCC(=O)OC/C=C(\C)CCC=C(C)C
inactive: [8]

CNC[C@H](O)[C@@H](O)[C@H](O)[C@H](O)CO
inactive: [9]

C=CCOC(=O)C(=C)C
inactive: [20]

CC(C)CC(=O)O
inactive: [8]

CC(C)(C)NC(=O)[C@@H]1CN(Cc2cccnc2)CCN1C[C@@H](O)C[C@@H](Cc1ccccc1)C(=O)N[C@H]1c2ccccc2C[C@H]1O
active: [11] 57.2 µM
inactive: [9]

CCCN[C@H]1CCc2nc(N)sc2C1
inactive: [11]

O=C(c1ccccc1)c1ccccc1O
inactive: [20] | [13] | [16] | [17] | [18] | [19]
active: [12] 50 µM

CCCCCCCC#N
inactive: [20]

CCCCCCC1CCC(=O)O1 (stereo not given)
inactive: [8] | [20] | [13] | [16] | [17] | [18] | [19]

CN(C)c1ccc(C(c2ccccc2)c2ccc(N(C)C)cc2)cc1
active: [1] 7.46 µM
inactive: [11] | [2] | [3] | [4] | [5] | [6] | [7]

F[B-](F)(F)F
inactive: [11] | [14] | [15] | [16] | [17] | [18] | [19]

C=C1CC[C@H]2C[C@@H]1C2(C)C
inactive: [8] | [12] | [13] | [14] | [16] | [17] | [18] | [19]

c1cc(N(CC2CO2)CC2CO2)ccc1Cc1ccc(N(CC2CO2)CC2CO2)cc1 (stereo not given)
inactive: [8] | [20] | [9]

C[Si](C)(C)O[Si](C)(C)O[Si](C)(C)C
inactive: [11] | [12] | [13] | [14] | [15] | [16] | [17] | [18] | [19]

Nc1ccc(S(=O)(=O)Nc2cnc3ccccc3n2)cc1
inactive: [11] | [12] | [13] | [14] | [15] | [16] | [17]

COc1c2occc2cc2ccc(=O)oc12
inactive: [9]

CC(C)(Oc1ccc(Cl)cc1)C(=O)O
inactive: [11]

COC(OC)C(C)c1ccccc1 (stereo not given)
inactive: [8]

CC(O)(P(=O)(O)O)P(=O)(O)O
inactive: [11]

CC(C)n1c(/C=C/[C@@H](O)C[C@@H](O)CC(=O)O)c(-c2ccc(F)cc2)c2ccccc21
active: [11] 51.7 µM

O=C(Oc1ccccc1)c1ccccc1
inactive: [12] | [13] | [15] | [16] | [17] | [18] | [19] | [10]
active: [14] 75.8 µM
